From PubChem BioAssay
Calls of active or inactive are those of the source.

Experiments:
[1] = optical density shifts of acrAB sulA E. coli – strain DRC41, OD650, 48 h, E. coli filamentation inducer project, primary screen (AID 1152); details: higher = more signal, called active from +8 up or from −8 down;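 further: E. coli MC1000 strain DRC41 lacking acrAB efflux pump and sulA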
[2] = probe aLefty1 binding on compound microarray – biochemical, small-molecule microarray, 635/667 nm fluorescence, primary screen (AID 1153); details: higher = more signal;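 further: score merges spot fluorescence with signal-to-noise ratio from the scanned slide images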
[3] = plasmodial surface anion channel blockers, osmotic lysis – cell-based, P. falciparum Indochina, OD700, 1 h, primary screen (AID 1154); details: P. falciparum Indochina infected RBC osmotic lysis, higher = more signal, called active from +8 up or from −8 down
[4] = plasmodial surface anion channel blockers, osmotic lysis – cell-based, P. falciparum Indochina, OD700, 2 h, primary screen (AID 1155);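 further: lysis reports solute entry through the parasite surface anion channel PSAC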; details: P. falciparum Indochina infected erythrocytes, higher = more signal, called active from +8 up or from −8 down
[5] = changes in parasitized red cell lysis, either direction – P. falciparum Indochina, OD700, 3 h, PSAC antagonist project, primary screen (AID 1156); details: P. falciparum-infected erythrocytes, osmotic lysis, higher = more signal, called active from +8 up or from −8 down
[6] = plasmodial surface anion channel blockers, osmotic lysis – cell-based, P. falciparum Indochina, OD700, 18 h, primary screen (AID 1157); details: P. falciparum Indochina infected erythrocytes, osmotic lysis OD700, 18 h; higher = more signal, called active from +8 up or from −8 down
[7] = S6 kinase pathway phospho-S6 level changes – cell-based, A549, cytoblot, luminescence, serum-stimulated, primary screen (AID 1158); details: 5 h, higher = more signal;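 further: serum-stimulated A549 lung adenocarcinoma cells; signal is phosphorylated S6 detected by cytoblot immunostaining with HRP secondary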
[8] = biological target: NADPH oxidase 2 (Homo sapiens) (UniProt P04839); assay: compounds shifting NOX2 Amplex Red fluorescence – cell-based, HEK293-NOX2, PMA-stimulated, NOX inhibitor project, primary screen (AID 1159); details: 45 min, higher = more signal, called active from +8 up or from −8 down; further: test concentration not given here
[9] = biological target: NADPH oxidase 4 (Homo sapiens) (UniProt Q9NPH5); assay: compounds shifting NOX4 Amplex Red fluorescence – cell-based, HEK293-NOX4, tetracycline-induced, NOX inhibitor project, primary screen (AID 1160); details: HEK293-NOX4, Amplex Red H2O2 fluorescence, 45 min; higher = more signal, called active from +8 up or from −8 down
[10] = biological target: NADPH oxidase 5 (Homo sapiens) (UniProt Q96PH1); assay: compounds shifting NOX5 Amplex Red fluorescence – cell-based, HEK293-NOX5, NOX inhibitor project, primary screen (AID 1161); details: HEK293-NOX5, ionomycin, 45 min, higher = more signal
[11] = compound effects on lung adenocarcinoma cell viability – A549, calcein-AM fluorescence, 48 h, basal, profiling panel (AID 1162); details: higher = more signal; further: test concentration not given here
[12] = compound effects on differentiated 3T3-L1 adipocyte viability – cell-based, 3T3-L1 adipocytes, calcein-AM fluorescence, 48 h, basal, profiling panel (AID 1163); details: 3T3-L1 adipocytes viability, higher = more signal; further: test concentration not given here
[13] = compound effects on hepatocellular carcinoma cell viability – HepG2, calcein-AM fluorescence, 48 h, basal, profiling panel (AID 1164); details: higher = more signal; further: test concentration not given here
[14] = compound effects on multiple myeloma cell viability – MM1S, calcein-AM fluorescence, 48 h, basal, profiling panel (AID 1165); details: higher = more signal;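 further: viability of MM1S multiple myeloma cells under basal unstimulated conditions; test concentration not given here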
[15] = calcein-AM signal in unstimulated myeloma cells – cell-based, calcein-AM fluorescence, 48 h, PK04 Diversity Set, profiling panel (AID 1166); details: RPMI8226 myeloma viability, higher = more signal;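 further: cells grown under basal conditions without added stimulus; test concentration not given here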
[16] = JC-1 mitochondrial signal, unstimulated HepG2 cells – cell-based, JC-1 fluorescence, 24 h, 100 nL compound, profiling panel (AID 1167); details: HepG2 mitochondrial potential, higher = more signal; further: test concentration not given here
[17] = JC-1 mitochondrial signal, unstimulated adipocytes – cell-based, JC-1 fluorescence, 3T3-L1 adipocytes, 24 h, 100 nL compound, profiling panel (AID 1168); details: JC-1 mitochondrial fluorescence, higher = more signal, called active from +8 up or from −8 down; further: test concentration not given here
[18] = JC-1 mitochondrial signal, unstimulated myeloma cells – cell-based, JC-1 fluorescence, RPMI8226, 24 h, 100 nL compound, profiling panel (AID 1169); details: JC-1 mitochondrial potential fluorescence, higher = more signal; further: test concentration not given here
[19] = JC-1 mitochondrial signal, unstimulated MM1S myeloma – cell-based, JC-1 fluorescence, 24 h, 100 nL compound, profiling panel (AID 1170); details: MM1S mitochondrial potential, higher = more signal; further: test concentration not given here
[20] = resazurin metabolic signal in A549 cells – cell-based, resazurin fluorescence, 24 h, PK04 Diversity Set, profiling panel (AID 1171); details: A549 viability, higher = more signal, called active from +8 up or from −8 down; further: test concentration not given here

Sequence of NADPH oxidase 2 (Homo sapiens) (P04839 whole entry, looked up): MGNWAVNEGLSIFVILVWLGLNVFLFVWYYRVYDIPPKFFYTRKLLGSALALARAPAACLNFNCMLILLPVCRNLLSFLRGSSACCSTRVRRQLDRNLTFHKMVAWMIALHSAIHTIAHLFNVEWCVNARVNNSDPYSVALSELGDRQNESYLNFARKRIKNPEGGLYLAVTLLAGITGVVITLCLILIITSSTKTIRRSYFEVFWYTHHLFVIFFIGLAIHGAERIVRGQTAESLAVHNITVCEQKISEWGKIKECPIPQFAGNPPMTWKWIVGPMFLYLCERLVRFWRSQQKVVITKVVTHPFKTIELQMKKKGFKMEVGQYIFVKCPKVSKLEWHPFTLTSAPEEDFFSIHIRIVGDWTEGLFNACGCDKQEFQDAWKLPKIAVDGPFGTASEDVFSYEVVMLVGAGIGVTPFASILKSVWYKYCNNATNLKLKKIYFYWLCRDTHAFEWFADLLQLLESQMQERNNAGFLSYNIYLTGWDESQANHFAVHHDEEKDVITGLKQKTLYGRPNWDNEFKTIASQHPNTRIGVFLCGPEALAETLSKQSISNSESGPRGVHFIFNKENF
Sequence of NADPH oxidase 4 (Homo sapiens) (Q9NPH5 whole entry, looked up): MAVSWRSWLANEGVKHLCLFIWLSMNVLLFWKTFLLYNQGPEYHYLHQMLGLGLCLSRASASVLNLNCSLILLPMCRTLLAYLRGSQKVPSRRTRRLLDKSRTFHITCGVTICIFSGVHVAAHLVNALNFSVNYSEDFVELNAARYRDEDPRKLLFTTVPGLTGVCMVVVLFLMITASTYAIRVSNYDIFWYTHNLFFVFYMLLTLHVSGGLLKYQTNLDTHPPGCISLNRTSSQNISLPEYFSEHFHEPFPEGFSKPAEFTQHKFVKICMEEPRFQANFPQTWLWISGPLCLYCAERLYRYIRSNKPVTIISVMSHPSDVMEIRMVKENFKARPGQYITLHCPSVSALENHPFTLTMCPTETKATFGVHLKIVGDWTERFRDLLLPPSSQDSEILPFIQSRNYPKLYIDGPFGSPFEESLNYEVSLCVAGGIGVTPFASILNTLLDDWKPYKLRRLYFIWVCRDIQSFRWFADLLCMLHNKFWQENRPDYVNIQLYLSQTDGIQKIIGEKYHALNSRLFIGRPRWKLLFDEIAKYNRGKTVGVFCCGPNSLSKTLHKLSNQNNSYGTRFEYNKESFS
Sequence of NADPH oxidase 5 (Homo sapiens) (Q96PH1 whole entry, looked up): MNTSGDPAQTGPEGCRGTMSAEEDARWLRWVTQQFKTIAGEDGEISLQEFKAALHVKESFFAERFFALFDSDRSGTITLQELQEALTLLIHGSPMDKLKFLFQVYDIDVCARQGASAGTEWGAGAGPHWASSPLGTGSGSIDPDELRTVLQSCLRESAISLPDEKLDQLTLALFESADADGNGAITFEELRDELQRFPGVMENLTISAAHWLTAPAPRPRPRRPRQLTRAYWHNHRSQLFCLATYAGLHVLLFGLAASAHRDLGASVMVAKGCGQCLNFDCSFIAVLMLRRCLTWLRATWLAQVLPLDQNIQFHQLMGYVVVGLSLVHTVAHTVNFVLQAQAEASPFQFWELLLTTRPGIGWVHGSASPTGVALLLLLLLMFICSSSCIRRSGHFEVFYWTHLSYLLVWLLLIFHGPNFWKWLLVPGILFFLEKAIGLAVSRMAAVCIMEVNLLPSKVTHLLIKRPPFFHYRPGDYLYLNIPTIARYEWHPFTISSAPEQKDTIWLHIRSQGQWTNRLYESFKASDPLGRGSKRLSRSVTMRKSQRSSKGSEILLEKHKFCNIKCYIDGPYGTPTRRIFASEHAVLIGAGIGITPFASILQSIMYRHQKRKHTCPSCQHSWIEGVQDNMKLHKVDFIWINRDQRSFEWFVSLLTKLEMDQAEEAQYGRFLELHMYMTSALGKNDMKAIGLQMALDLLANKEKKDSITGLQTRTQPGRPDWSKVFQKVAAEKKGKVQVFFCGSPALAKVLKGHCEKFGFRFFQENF

Row | SMILES | z-score [1] | composite z-score [2] | z-score [3] | z-score [4] | z-score [5] | z-score [6] | z-score [7] | z-score [8] | z-score [9] | z-score [10] | z-score [11] | z-score [12] | z-score [13] | z-score [14] | z-score [15] | z-score [16] | z-score [17] | z-score [18] | z-score [19] | z-score [20]
1 | NC(=O)N1C(=O)C2C(C1=O)C1C=C(CCCO)C2C(c2cccs2)N1Cc1cc2c(cc1Br)OCO2 (stereo not given) | 0.0978 (inactive) | 0.254 | 17.7 (active) | 2.3 (inactive) | 0.865 (inactive) | 0.872 (inactive) | 0.413 | -0.848 (inactive) | -0.662 (inactive) | -1.1 | 0.89 | 1.46 | 0.78 | 0.0067 | 0.695 | 1.01 | 0.111 (inactive) | -0.11 | -0.214 | 0.514 (inactive)
2 | COc1cc(CO)cc(I)c1O[C@H]1C=C(C(=O)NCCO)C[C@@H](NCc2ccccc2F)[C@@H]1O | 1.96 (inactive) | -0.117 | 22.2 (active) | 4.37 (inactive) | 3.59 (inactive) | 1.09 (inactive) | 0.51 | 0.0575 (inactive) | -0.344 (inactive) | -1.69 | 0.687 | -0.512 | 0.496 | 0.0067 | 0.12 | -0.0312 | -0.561 (inactive) | 0.231 | -1.59 | 0.106 (inactive)
3 | C[C@H]1C2=C3C(CC[C@H]4C(OCc5ccc(F)cc5C(F)(F)F)OC[C@](C)([C@@H]34)N(C(=O)OC(C)(C)C)C2)C(CO)C1CO (stereo not given in full) | -2.8 (inactive) | 0.687 | 1.94 (inactive) | 0.368 (inactive) | 2.1 (inactive) | 0.864 (inactive) | 0.118 | -0.678 (inactive) | -2.59 (inactive) | -1.97 | -1.49 | -0.723 | -0.907 | -3.22 | -4.68 | -0.987 | -1.13 (inactive) | -0.522 | 0.0495 | -0.629 (inactive)
4 | C=CCOC(=O)[C@H]1[C@@H]2C(=O)O[C@@H](c3ccccc3)[C@@H](c3ccccc3)N2[C@@H](c2ccc(OCCOC(=O)[C@H]3C[C@H]4C(=O)N[C@@H](CCCC[N+](C)(C)C)C(=O)N4[C@H]3c3cccc(OCCO)c3)cc2)[C@]12C(=O)Nc1ccc(I)cc12 | 0.039 (inactive) | -0.17 | 3.12 (inactive) | 2.53 (inactive) | 1.58 (inactive) | 1.68 (inactive) | 0.4 | 0.822 (inactive) | 0.0287 (inactive) | 0.14 | -0.319 | -0.0546 | 1.67 | 0.596 | 0.532 | -2 | -0.124 (inactive) | -0.51 | -1.31 | 0.134 (inactive)
5 | CCOC(=O)[C@H]1C/C=C/C[C@H](C(=O)OCC)C(=O)O[C@H]2[C@@H](OC)O[C@H](CO)[C@@H](OC(=O)CCc3ccccc3)[C@@H]2OC1=O | -0.142 (inactive) | 1.63 | 0.955 (inactive) | 0.175 (inactive) | -0.518 (inactive) | 0.386 (inactive) | -0.0947 | 0.281 (inactive) | 0.273 (inactive) | 0.541 | 0.837 | 0.342 | 0.957 | 0.269 | 0.331 | 0.957 | 0.352 (inactive) | 0.655 | -0.533 | -0.553 (inactive)
6 | CN(C)CCCN1C(=O)[C@@]2(c3ccc([N+](=O)[O-])cc3)CC(=O)N(CC34CC5CC(CC(C5)C3)C4)[C@@H]2c2ccc(CO)cc21 | 0.388 (inactive) | -0.0662 | 2.1 (inactive) | -0.451 (inactive) | 1.27 (inactive) | -0.405 (inactive) | 0.299 | -2.29 (inactive) | -0.0839 (inactive) | 1.56 | 2.86 | 0.338 | 0.28 | -0.18 | 0.621 | 0.474 | 1.38 (inactive) | -0.0069 | 0.41 | -0.928 (inactive)
7 | CCC[C@@H]1C[C@@]1(CCC)[C@@H](NP(=O)(c1ccccc1)c1ccccc1)c1ccc(Cl)cc1 | -2.39 (inactive) | 0.0315 | 0.887 (inactive) | 0.0991 (inactive) | 0.278 (inactive) | 0.323 (inactive) | 0.0038 | -0.769 (inactive) | -1.97 (inactive) | 0.429 | -1.19 | -1.03 | -1.99 | -1.45 | -2.28 | -4.09 | -0.876 (inactive) | -0.618 | -1.81 | 0.419 (inactive)
